Experimental findings from PubChem BioAssay AID602244 (Sanford-Burnham Center for Chemical Genomics, 2012) are described below.

The inhibition is the change of the read-out against control, counted positive when it falls.

The whole screen tested about 360,000 compounds, of which about 1,300 (0.36%) were called active. The list comes from a sample in which actives are over-represented; it also holds similar structures and randomly drawn compounds. Values without a mark were called inactive. Rule as the data show it: active = inhibition above about 34% (passing the limit was not always enough); inactive = the rest.

In the test the target is C-X-C chemokine receptor type 6 (Homo sapiens) (UniProt O00574). Briefly: blockade of CXCL16-induced CXCR6 beta-arrestin recruitment – cell-based, luminescence, CHO-K1 PathHunter, 1536-well, primary screen (AID 602244).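 Also: antagonist mode with CXCL16 agonist at 10 nM final; 0% = 10 nM CXCL16 with DMSO and 100% = unstimulated wells without agonist.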 As to conditions: at 20 µM, hits give high values. (Arrestin recruitment assays detect the binding of arrestin to an activated receptor.)
C-X-C chemokine receptor type 6 (Homo sapiens), sequence (O00574 whole entry, looked up): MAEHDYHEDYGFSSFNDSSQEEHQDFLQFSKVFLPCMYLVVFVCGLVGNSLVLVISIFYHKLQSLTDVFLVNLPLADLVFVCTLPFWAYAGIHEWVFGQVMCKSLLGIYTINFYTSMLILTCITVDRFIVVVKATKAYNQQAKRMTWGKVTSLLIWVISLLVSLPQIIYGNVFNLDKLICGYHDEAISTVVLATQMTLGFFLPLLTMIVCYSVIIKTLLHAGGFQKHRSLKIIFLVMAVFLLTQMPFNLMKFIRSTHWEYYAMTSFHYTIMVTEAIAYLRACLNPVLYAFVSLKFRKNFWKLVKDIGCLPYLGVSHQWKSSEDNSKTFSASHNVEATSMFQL
Consider `CNC(=O)O/N=C(\N)Cc1csc2ccc(Cl)cc12`, for which the inhibition was 0%.

Regarding `Cc1cccc(N2C(=O)NC(=O)/C(=C\c3cnn(-c4ccccc4)c3)C2=O)c1`, the inhibition was 51.1% (active).

In the case of `CCCCC(=O)N/N=C/c1c(O)n(CC)c(=S)n(CC)c1=O`, the inhibition was 58.7% (active).

For `Oc1cc2c(cc1CN1CCN(c3ccccc3)CC1)OCO2`, the inhibition was 5.6%.

In the case of `Cn1c(O)c(C=NCCCC(=O)O)c(=O)n(C)c1=O`, the inhibition is -3.2%.

Turning to `C/C=C/CC1(CC)C(=O)NC(=S)NC1=O`, the inhibition was -5.1%.

`Cc1ccc(-c2nn(CCC#N)cc2C(=O)O)cc1C`: the inhibition was 9.5%.

With `COc1ccc(S(=O)(=O)NCc2ccc(C(=O)N3CCC4(CC3)OCCO4)cc2)cc1`, the inhibition is 3.3%.

On to `C=CCN1C(=O)C2(C(C(=O)OCC)=C(N)Oc3c2c(=O)oc2ccccc32)c2ccccc21` (stereo not given), for which the inhibition is -2.4%.

Consider `CCOC(=O)C1=C(C)OC(N)=C(C(=O)OC)C12C(=O)Nc1ccc(Br)cc12` (stereo not given), for which the inhibition is 9.8%.

As to `O=C(N/N=C/c1c(O)n(Cc2ccccc2)c(=O)[nH]c1=O)c1ccccc1`, the inhibition is 7.9%.

Consider `O=C1NC(=O)C(CCOc2ccccc2)(CCc2ccccc2)C(=O)N1`, for which the inhibition is -10%.

For the compound `CC(=O)OC1C2(CC3N4C(=O)C5(CO)SSC4(CC31O)C(=O)N5C)OC(C)C(C)(C)C2=O` (stereo not given), the inhibition was 99.4% (active).

In the case of `CCCC[N+]1(C)C2CC(OC(=O)C(CO)c3ccccc3)CC1C1OC12` (stereo not given), the inhibition is 0.8%.

Regarding `Cc1cc(C)cc(NC(=S)NC2CC3CCCC(C2)N3Cc2cccs2)c1` (stereo not given), the inhibition is 3.2%.
